HT1080 IDH1KD tx – HT-1080 IDH1 knockdown cell toxicity (counter line) | HT-1080 IDH1 knockdown viability, ATP luminescence, 48 h | Potency, µM (top dose mostly 46.1 µM), without a hit: top-dose activity, negative = toxicity, most hits filed as cytotoxic | 2% of 360,000 active;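 further: potency means the concentration at half of the fitted maximal effect; 0% = DMSO wells and -100% = cell-free medium wells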
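After a 2 h attachment period, IDH1KD HT-1080 cells took pin-transferred compound for 48 h at 37 °C; ATP-based luminescence after 10 min room-temperature reagent incubation reported viability.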
DT40 TDP1 CPT – DT40-hTDP1 cell growth loss with CPT | chicken DT40 Tdp1-/-;hTDP1 cells + 20 nM CPT, ATP luminescence, 48 h | Potency, µM (doses to about 46.2 µM), for the others: at the highest dose activity change, negative = growth inhibition, most hits filed as inhibitors | 12% of 420,000 active; further: potency means the concentration at half of the fitted maximal effect; nearly all actives have a fitted effect of over 55% in size
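Cell growth measured by CellTiter-Glo luminescence after a minimum 48 h, 37 C compound exposure with 20 nM CPT in Tdp1-knockout DT40 cells stably expressing hTDP1, seeded 400/well; qHTS titration format.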
IL-1B inflam inh – blocks inflammasome-driven IL-1 beta release. 4.7% of 360,000 active. activity change, % at 57.5 µM. THP-1 LPS/ATP IL-1B secretion, AlphaLISA, 16 h; stronger effect = lower value; in the data active means activity change below about -50%; inconclusive means mostly about -30% to -49%
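Secreted IL-1B measured by AlphaLISA bead assay after 16 h compound exposure of THP-1 cells; compounds (final up to 57.5 uM) added 1 h before LPS (250 ng/mL) and ATP (1.25 mM) stimulation; lower signal means less secretion.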
TDP1 cell noCPT – qHTS for Inhibitors of human tyrosyl-DNA phosphodiesterase 1 (TDP1): qHTS in cells in absence of CPT | DT40 Tdp1-/- hTDP1 cells, no CPT, ATP luminescence, 48 h | Potency, µM (series often up to 46.2 µM), without a hit: top-dose activity change, negative = growth inhibition, usual class: inhibitors | 15% of 420,000 active | AID 686978, 2013; further: potency means the concentration at half of the fitted maximal effect; nearly all actives have a fitted effect of over 55% in size
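Seeded 400 DT40-hTDP1 cells/well (vehicle DMSO, no 20 nM CPT); pinned compounds; ≥48 hr at 37 °C; CellTiter-Glo luminescence as viability measure.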
HT1080NT lethal – kills 2HG-producing HT-1080-NT fibrosarcoma cells. HT-1080-NT fibrosarcoma viability, CellTiter-Glo ATP luminescence, 48 h. Potency, µM (top dose mostly 46.1 µM), without a hit: at the highest dose activity, negative = less viability, actives largely listed as cytotoxic. 1.6% of 360,000 active. AID 686970;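 further: NT is the 2HG producing partner of a matched IDH1 knockdown line; potency means the concentration at half of the fitted maximal effect; 0% = DMSO-treated cells and -100% = media-only wells without cells; nearly all actives have a fitted effect of over 55% in size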
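Viability by CellTiter-Glo luminescence after 48 h compound exposure at 37C of HT-1080-NT cells (750/well, RPMI, 5% FBS). % activity scaled between DMSO wells and medium-only wells, then curve-fitted and categorized by curve class.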
Numbers without * were called inactive; i = inactive; u = inconclusive; x = no result given; [ ] = remark or other dose. The list is not random: actives were taken first. Their share in the collection is about 19%. Unless noted, the call rests on the fitted dose curve; in most records, active means well fitted curve in the direction sought with a large enough effect; inconclusive means small, poorly fitted or top-dose-only effect, or another doubt; inactive means no such curve, though single readings can be large; an effect the other way counts as inactive or inconclusive. Unless noted, on the % scale 0 is the no-effect control and ±100 the full control effect.

SMILES	HT1080 IDH1KD tx	DT40 TDP1 CPT	IL-1B inflam inh	TDP1 cell noCPT	HT1080NT lethal
Cc1noc(C)c1-c1ccc2ncnc(NCc3cccs3)c2c1	x	12µM*	x	23µM*	x
CCCCC[C@H](C)N1C[C@@H](COCc2ccccc2)Oc2cc(N3CC[C@H](O)C3)ccc2S1(=O)=O	u	u	-7	u	u
Cc1nc(N2CCC(C(N)=O)CC2)c2c(-c3cccs3)csc2n1	-22%	u	23	21µM*	-23%
Fc1cccc(NC(=S)Nc2cccnc2)c1	-1%	-17%	14	u	7%
CCOC(=O)C1CCCN(C(=O)c2ccc3c(c2)N(Cc2ccccc2)C(=O)c2ccccc2S3=O)C1 (stereo not drawn)	-3%	u	0	18µM*	1%
Cc1ccc(N2C(=O)CS(=O)C(c3ccccc3)C2=O)cc1C (stereo not drawn)	-11%	u	-9	15µM*	-9%
CCOC(=O)c1sc2nc(C)nc(NCc3ccc(F)cc3)c2c1C	21µM*	26µM*	u	26µM*	18µM*
CC(=O)c1ccc(OC2(C)CCN(Cc3cccn3-c3nccs3)C2)cc1 (stereo not drawn)	-6%	u	-6	u	0%
S=C(NCCc1ccccn1)Nc1cc(Cl)cc(Cl)c1	-16%	-27%	-77*	-16%	u
CCOc1ccc(/C=N/O)cc1	5%	4%	9	1%	8%
CC(C)=CCC[C@H](C)C[C@@H]1CC2=C(C(=O)OC(C)(C)O2)[C@H](c2ccc(Cl)cc2)O1	2%	u	11	u	2%
O=C(NCc1cccs1)Nc1cccc(Cl)c1	-6%	-20%	-8	-5%	-1%
Cn1nnc2c[n+](CC(=O)c3ccc4ccccc4c3)cc(Br)c21	21µM*	u	-101*	15µM*	u
COCCN(CCOC)S(=O)(=O)c1ccc(C(=O)Nc2nnc(C)o2)cc1	11%	0%	28	-6%	12%
Cc1cc(C(=O)Nc2cccc(-c3nc(CNC(=O)c4cnccn4)c(C)o3)c2)c(C)o1	x	4%[9.04 µM]	x	u	x
CCc1ccc2nc(N3CCN(C(=O)C(C)(C)C)CC3)sc2c1	6%	u	-2	18µM*	-4%
COCCN(C(=O)Cc1cccs1)C(C(=O)NC1CCCC1)c1cc(OC)c(OC)c(OC)c1 (stereo not drawn)	1%	-12%	-8	-27%	-1%
O=C(N/N=C/C=C\c1ccccc1[N+](=O)[O-])c1cc(-c2ccc3ccccc3c2)n[nH]1	15µM*	u	-1	18µM*	13µM*
CCCn1c(/C=C/c2ccco2)nc2ccccc21	-1%	16µM*	-16	u	6%
COc1ccc(C#Cc2cccc(-c3nc(C(=O)NCCCN4CCOCC4)cc4c3[C@H](CCO)N(S(=O)C(C)(C)C)C4)c2)cc1OC (stereo partly drawn)	u	u	-27	23µM*	u
CC(C)(C)OC1NS(=O)(=O)OCC1NCOC(Cl)(Cl)Cl (stereo not drawn)	0%	3.3µM*	-23	3.7µM*	2%
Cc1ccnc(Sc2ccc([N+](=O)[O-])cn2)n1	u	10%	-29	8%	28%
C=CCSc1nnc2c(n1)OC(c1c(C)[nH]n(-c3ccccc3)c1=O)Nc1ccccc1-2 (stereo not drawn)	1%	-19%	43	u	-3%
CCc1ccc(S(=O)(=O)N2CCN(c3ccccc3OC)CC2)cc1	-12%	14%	-12	12%	-7%
CCOc1ccc(OCCCC(=O)N2CCN(S(=O)(=O)c3ccccc3C#N)CC2)cc1	-5%	u	-52*	u	-1%
SMILES	HT1080 IDH1KD tx	DT40 TDP1 CPT	IL-1B inflam inh	TDP1 cell noCPT	HT1080NT lethal
CC(=O)NCCNc1nc(NC(C)C)nc2cc(-c3ccccc3)sc12	-25%	23µM*	x	u	-22%
Cc1ccc(-c2noc(C3CCN(C(=O)Nc4ccc(C#N)cc4)CC3)n2)o1	u	23µM*	-8	u	-16%
COc1cc(OC)c(NC(=O)c2cc(C(C)=O)n3ccccc23)cc1Cl	x	7.3µM*	x	u	x
O=C(NC1CCCCC1)C(c1ccc(F)cc1)N(Cc1cccs1)C(=O)CN1C(=O)c2ccccc2S1(=O)=O (stereo not drawn)	0%	16µM*	40	16µM*	4%
CCC[C@@H](CN1CCC[C@H]1CN1C(N)=NC[C@H]1CC(C)C)N1C[C@@H](Cc2ccccc2)N(CCCC2CCCC2)C1=N	-5%	10µM*	-66*	12µM*	-6%
O/C=c1\ccc2cccc3nc(C(F)(F)F)nc1c23	-9%	10µM*	-1	21µM*	-25%
CC(=O)c1sc(N/N=C\c2cccc(Br)c2)nc1C	u	u	-66*	u	-22%
Cc1cccc(OCCOC(=O)c2c(-c3ccccc3)noc2C)c1	u	u	33	23µM*	u
O=C(COC(=O)c1ccco1)Nc1ccc(N2CCOCC2)cc1	-4%	-5%	-5	-14%	9%
COCCNC(=O)c1ccc(-n2c(SCc3ccncc3)nc3ccccc3c2=O)cc1	u	-8%	-73*	-28%	-29%
CC(C)C(=O)NC(=S)Nc1ccc(S(=O)(=O)N2CCCC2)cc1	3%	u	-1	16µM*	13%
COC(=O)C1CCCCN1C(=O)c1cc(COc2cccc3cccnc23)on1 (stereo not drawn)	-9%	-21%	-16	-27%	-3%
Cc1ccc(C(=O)Nc2c3c(nn2C(C)(C)C)CS(=O)(=O)C3)cc1C	-3%	-5%	-12	0%	-3%
Fc1ccccc1Sc1ccccc1CNC1=NCCN1	-18%	21µM*	-20	13µM*	-4%
O=C(NCc1ccccc1)C(c1ccc(F)cc1)N1CCN(c2ccccc2F)CC1 (stereo not drawn)	u	9.2µM*	-21	12µM*	u
Cc1nnc2ccc(N3CCN(c4cccc(C(F)(F)F)c4)CC3)nn12	-19%	26µM*	45	16µM*	-19%
CCCOc1ccccc1C1NC(=O)NC(C)=C1C(=O)OCCOC (stereo not drawn)	6%	-8%	-13	-22%	9%
Cc1nnc(NC(=O)CSc2nc3[nH]ncc3c(=O)[nH]2)s1	2%	u	21	15µM*	-9%
CCc1ccc(/C=C2\Oc3cc(OC(=O)N4CCOCC4)ccc3C2=O)cc1	29%	u	-2	15µM*	14%
O=C(CNC(=O)c1ccc(S(=O)(=O)N2CCCC2)cc1)N/N=C/c1ccc(Cl)cc1Cl	u	u	-7	u	-23%
O=C(C[n+]1cc(-c2ccc(Cl)c(Cl)c2)n2c1CCC2)OCc1ccccc1	12%	-13%	i	-14%	4%
